From ChEMBL document CHEMBL4513146, “CO-ADD screening of Karazin Kharkiv National University (Ukraine) compounds”
Results with a measured potency or affinity are listed apart.

Each molecule was assayed on Cryptococcus neoformans. Conditions: Concentration 32 ug.mL-1; ASSAY_TEST Inhibition of Fungal Growth; detection method Resazurin; Absorption (OD600-OD570); plate type 384well; NBS; CORNING #3640.

Point of comparison: `COc1ccc(-c2cc3c4nn(CC(=O)Nc5ccc(C)cc5)c(=O)n4ccn3n2)cc1`, Inhibition -26.93%. Against it:
- Cc1ccc(Sc2nccn3c(=O)n(CC(=O)Nc4ccccc4Br)nc23)c(C)c1 — higher, -20.06%
- CCc1ccc(N(Cc2ccccc2)S(=O)(=O)c2cccn3cnnc23)cc1 — higher, -3.81%
- COc1cc(NC(=O)Cn2nc3ccc(SC(C)(C)C)nn3c2=O)cc(OC)c1OC — higher, -18.78%
- Cc1cc(C)c(NC(=O)Cn2nc3ccc(-c4ccc(C)c(C)c4)nn3c2=O)c(C)c1 — higher, -13.99%
- O=S(=O)(c1ccc2nncn2c1)N(Cc1cccc(F)c1)c1cc(F)cc(F)c1 — higher, -6.89%
- Cc1c(Cl)cccc1NC(=O)CSc1nc2ccccc2n2c(C)nnc12 — lower, -27.73%
- CCCCn1c(=O)c2sccc2n2c(=O)n(CC(=O)c3cccc(OC)c3)nc12 — higher, -15.97%
- COC(=O)c1ccc(NC(=O)Cn2nc3c4cc(-c5ccc(F)cc5)nn4ccn3c2=O)cc1 — higher, -12.29%
- O=c1c2sccc2n2c(=O)n(Cc3c(F)cccc3Cl)nc2n1Cc1cccs1 — lower, -29.08%
- Cc1nc(-c2ccccc2)cc2nn(CC(=O)Nc3ccc4c(c3)OCO4)c(=O)n12 — higher, -7.69%
- O=C(CCc1nnc2c3cc(-c4ccc(F)cc4)nn3ccn12)N1CCC(Cc2ccccc2)CC1 — higher, -13.61%
- Cc1ccc(Cn2nc3c(=O)n(-c4cccc(F)c4)ccn3c2=O)cc1 — higher, -10.74%
- COc1ccc(NC(=O)Cn2nc3c4cc(-c5ccc(C)c(C)c5)nn4ccn3c2=O)cc1Cl — higher, -7.3%
- CCOc1ccc(C(=O)Cn2nc3n(Cc4ccccc4OC)c(=O)c4sccc4n3c2=O)cc1 — lower, -29.81%
- Cc1cc(C)c(NC(=O)CSc2nnc3ccc(C(=O)Nc4cccc(F)c4)cn23)c(C)c1 — higher, -5.55%
- Cc1ccc(N(CC(=O)OC(C)(C)C)S(=O)(=O)c2cccn3cnnc23)cc1 — higher, -6.45%
- O=C(Cn1nc2c(=O)n(-c3ccc(Br)cc3)ccn2c1=O)Nc1ccc(F)cc1F — higher, -12.15%
- CCOc1ccccc1NC(=O)Cn1c(=O)c2nnc(C(C)C)n2c2ccccc21 — higher, -2.8%
- O=C(CSc1nnc2c(=O)n(-c3ccc(Br)cc3)ccn12)Nc1cccc(F)c1 — higher, -18.67%
- COc1cc(NC(=O)Cn2nc3ccc(-c4ccc(Cl)cc4)nn3c2=O)cc(OC)c1 — higher, -13.03%
- O=c1n(Cc2cccc(Cl)c2)nc2ccc(-c3ccccc3)nn12 — higher, -20.37%
- Cc1cccc(Oc2nccn3c(=O)n(CC(=O)Nc4ccccc4C(F)(F)F)nc23)c1C — higher, -7.67%
- CCc1nnc2ccc(S(=O)(=O)N(Cc3ccccc3)c3ccccc3)cn12 — higher, -7.97%
- CCc1ccc(N(Cc2cc(F)cc(F)c2)S(=O)(=O)c2cccn3c(C)nnc23)cc1 — higher, -2.77%
- Cc1nnc2c(S(=O)(=O)N(Cc3cccc(F)c3)c3ccc(C(C)C)cc3)cccn12 — higher, -6.4%
- O=C(Cn1nc2c(SC3CCCCC3)nccn2c1=O)Nc1ccccc1Br — higher, -1.71%
- COc1ccc(NC(=O)Cn2nc3c4cc(-c5ccc(C)c(C)c5)nn4ccn3c2=O)c(OC)c1 — higher, -22.33%
- O=c1c2nn(Cc3ccccc3F)c(=O)n2ccn1-c1ccccc1 — higher, -10.1%
- Cc1cc(C)cc(Nc2nc(C)cc3nn(CC(=O)Nc4ccc(F)cc4F)c(=O)n23)c1 — higher, -6.19%
- CCCCOc1ccc(-c2cc3c4nnc(SCC(=O)Nc5c(C)cccc5C)n4ccn3n2)cc1 — higher, -13.35%
- COc1ccc(-n2ccn3c(SCC(=O)N4CCN(c5ccccc5F)CC4)nnc3c2=O)cc1 — higher, -14.55%
- COc1ccccc1N1CCN(C(=O)Cn2nc3c(Sc4cccc(C)c4)nccn3c2=O)CC1 — lower, -34.84%
- CCc1ccc(N(Cc2ccc(Cl)cc2)S(=O)(=O)c2cccn3c(C)nnc23)cc1 — higher, -5.55%
- Cc1ccc(-c2cc3c4nnc(CCC(=O)N5CCN(c6ccccc6F)CC5)n4ccn3n2)cc1C — higher, -23.24%
- COc1ccc(N2CCN(C(=O)Cn3nc4c(Oc5ccccc5)nccn4c3=O)CC2)cc1 — higher, -7.66%
- O=C(CSc1nnc2c(=O)n(-c3ccc(F)c(F)c3)ccn12)c1cccc(Cl)c1 — higher, -8.13%
- Cc1nnc2c(SCC(=O)Nc3ccc(Br)cc3F)nc3ccccc3n12 — higher, -6.82%
- Cc1ccccc1NC(=O)Cn1nc2ccc(SC3CCCCC3)nn2c1=O — higher, -16.32%
- COc1cccc(CNC(=O)Cn2nc3c4cc(-c5cc(C)ccc5C)nn4ccn3c2=O)c1OC — higher, -13.57%
